Sampled rows, rich in hits. Any-hit rate of the full collection: about 19%.
TDP1 cell CPT: DT40-hTDP1 cell growth loss with CPT; 420,000 compounds, 12% hits; Potency, µM (titrated, usually from 46.2 µM), inactives show top-dose activity change, negative = growth inhibition, actives largely listed as inhibitors; chicken DT40 Tdp1-/-;hTDP1 cells + 20 nM CPT, ATP luminescence, 48 h; AID 686979; note: potency is the fitted concentration of half-maximal effect; nearly all actives have a fitted effect of over 55% in size
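Cell growth measured by CellTiter-Glo luminescence after a minimum 48 h, 37 C compound exposure with 20 nM CPT in Tdp1-knockout DT40 cells stably expressing hTDP1, seeded 400/well; qHTS titration format.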
HT1080NT lethal: kills 2HG-producing HT-1080-NT fibrosarcoma cells | HT-1080-NT fibrosarcoma viability, CellTiter-Glo ATP luminescence, 48 h | Potency, µM (doses to about 46.1 µM), without a hit: at the highest dose activity, negative = less viability, usual class: cytotoxic | 360,000 compounds, 1.6% hits | AID 686970;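 note: NT is the 2HG producing partner of a matched IDH1 knockdown line; potency is the fitted concentration of half-maximal effect; 0% = DMSO-treated cells and -100% = media-only wells without cells; nearly all actives have a fitted effect of over 55% in size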
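Viability of the 2HG-overproducing fibrosarcoma line after 48 hours of compound exposure at 37 degrees C was determined by luminescence with CellTiter-Glo, and concentration-effect curves were then fitted and categorized.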
HT1080 IDH1KD tx: toxicity to HT-1080 IDH1 knockdown cells (counter line). 360,000 compounds, 2% hits. Potency, µM (series often up to 46.1 µM), without a hit: at the highest dose activity, negative = toxicity, most hits filed as cytotoxic. HT-1080 IDH1 knockdown viability, ATP luminescence, 48 h;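 note: potency is the fitted concentration of half-maximal effect; 0% = DMSO wells and -100% = cell-free medium wells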
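CellTiter-Glo luminescence after 48 h compound exposure at 37 degrees C of IDH1-knockdown HT-1080 cells in 5% FBS RPMI. %Activity scaled between DMSO wells and cell-free media wells, with curves fitted and assigned curve classes.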
DT40 TDP1 no CPT: qHTS for Inhibitors of human tyrosyl-DNA phosphodiesterase 1 (TDP1): qHTS in cells in absence of CPT; 420,000 compounds, 15% hits; DT40 Tdp1-/- hTDP1 cells, no CPT, ATP luminescence, 48 h; AID 686978, 2013; Potency, µM (highest dose often 46.2 µM), for inactives: at the top dose activity change, negative = growth inhibition, actives largely listed as inhibitors; note: potency is the fitted concentration of half-maximal effect; nearly all actives have a fitted effect of over 55% in size
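Chicken DT40 Tdp1-/- cells stably complemented with human TDP1 were seeded at 400 cells/well with DMSO in place of 20 nM camptothecin. After compound pinning, cells grew at least 48 hr at 37 °C; viability read by CellTiter-Glo luminescence.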
IL-1B inflam inh: inflammasome signaling inhibition, IL-1 beta readout. 360,000 compounds, 4.7% hits. AID 743279. activity change, % at 57.5 µM. THP-1 LPS/ATP IL-1B secretion, AlphaLISA, 16 h; hits give low values; in the data active = activity change below about -50%; inconclusive = mostly about -30% to -49%
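Secreted IL-1B measured by AlphaLISA bead assay after 16 h compound exposure of THP-1 cells; compounds (final up to 57.5 uM) added 1 h before LPS (250 ng/mL) and ATP (1.25 mM) stimulation; lower signal means less secretion.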
Numbers without * were called inactive; ? = inconclusive; . = no result shown; [ ] = dose if it differs, or a comment. Unless noted, calls come from the whole dose curve; as a rule, active = well fitted curve in the direction sought with a large enough effect; inconclusive = small, poorly fitted or top-dose-only effect, or another doubt; inactive = no such curve, though single readings can be large; an effect the other way counts as inactive or inconclusive. Unless noted, % is set by controls: 0 for no effect and ±100 for the full control effect.

SMILES | TDP1 cell CPT | HT1080NT lethal | HT1080 IDH1KD tx | DT40 TDP1 no CPT | IL-1B inflam inh
Cc1ccc(-c2csc3ncnc(SCc4ccc(C(=O)O)cc4)c23)cc1 | -13% | -4% | -17% | 0% | 2
Cc1ccc(C)c(SCC(=O)OC/C(O)=C(\C#N)c2nc3ccccc3[nH]2)c1 | ? | -28% | -20% | ? | -97*
CCn1c(-c2cc(-c3ccccc3)sc2N)n[nH]c1=S | ? | -15% | -5% | 8.2µM* | 11
CC(=O)Nc1ccc(NC(=O)c2cccc(S(=O)(=O)N(C)C3CCCCC3)c2)cc1 | ? | -16% | -17% | ? | 56
Cc1ccccc1-c1nc2ccccc2c(=O)o1 | ? | 1% | -3% | 16µM* | 56
C/C(N)=C(/C#N)C(=O)CSc1cc(Cl)ccc1Cl | -3% | 1% | -5% | ? | 11
CCN(CC(=O)Nc1c(F)cccc1F)C(=O)c1ccc(N2CCOCC2)c([N+](=O)[O-])c1 | -26% | 14% | 10% | ? | 16
CCC(C)(C)NC(=O)c1ccc(S(=O)(=O)N(C)c2ccccc2OC)cc1 | -20% | 13% | 2% | -11% | 3
COc1ccc(-c2cc(=O)oc3cc(OC(=O)C4CCCCC4)ccc23)cc1 | ? | -19% | -1% | 18µM* | -25
O=C1OC(COc2ccc(Br)cc2)CN1c1ccccc1 (centres undefined) | 15% | 16% | 15% | 1% | -21
COc1ccc(CNC(=O)CSc2ncnc3nc[nH]c23)cc1 | -22% | 1% | 18% | -3% | 20
Cc1ccc(NC(=O)c2nnn(Cc3ccccc3)c2N)cc1C | 4% | . | . | 7% | .
Oc1ccc(Cn2ccnc2)c2cccnc12 | 13% | ? | ? | ? | 161
O=C(Oc1ccc(-c2nnco2)cc1)C1CCN(C(=O)c2ccc(F)cc2)CC1 | -11% | 1% | 10% | -8% | 0
COc1ccc(CN2CCC[C@]3(N[C@H](c4ccc(C)cc4)[C@@H]4C(=O)N(Cc5ccccc5)C(=O)[C@@H]43)C2=O)cc1 | ? | -1% | -4% | ? | -22
Cc1ccc(Cl)cc1N1CCN(C(=O)c2nn(C)c3c2CS(=O)(=O)c2ccccc2-3)CC1 | 21µM* | . | . | 12µM* | .
CC(=O)N1CCC(=NNC(=O)c2cccs2)CC1 | 0% | 7% | 7% | -5% | -5
CC(C)OC(=O)[C@H]1[C@H](c2ccc(Cl)cc2)[C@@](C#N)(C(N)=O)[C@@H]2C=CC(C(N)=O)=CN21 | ? | 8% | 5% | -10% | 5
CCc1nnc(N/N=C/c2ccc(O)c(OC)c2)n1N | ? | -28% | -11% | 0% | 0
OC1(c2ccc(OC(F)F)cc2)CSC(=Nc2cccnc2)N1Cc1ccco1 (centres undefined) | -76% | -29% | -9% | -88% | -77*
C=CCc1ccccc1OCC(O)CN1CCN(c2ccc(OC)cc2)CC1 (centres undefined) | 16µM* | 0% | 3% | ? | -22
O=C(c1ccc2c(c1)OCO2)C1CCCN(C2CCN(CCc3ccccc3)CC2)C1 (centres undefined) | 18µM* | 10µM* | 23µM* | 21µM* | -76*
Cc1ccc(S(=O)(=O)Nc2ccccc2CNc2cccc(C)n2)cc1 | ? | -8% | 1% | 16µM* | 10
COc1cc2c(cc1NC(=O)COC(=O)[C@@H](NC(=O)c1ccccc1F)C(C)C)oc1ccccc12 | ? | 4% | 9% | 21µM* | 0
CC(C)Oc1ccc(CNC(=O)c2cccc(NC(=O)N3CCSc4ncccc43)c2)cc1 | ? | . | . | 21µM* | .
C=CCN(CC=C)CCOc1cccc(Oc2ccccc2)c1 | ? | -3% | -6% | ? | 38
CC(C(=O)NCCCc1ccccc1)n1cccc1C(=O)c1ccccc1 (centres undefined) | ? | 10% | 1% | ? | 24
Cc1ccc(-c2nnc(NC(=O)CCS(=O)(=O)c3ccccc3)o2)c(C)c1 | -18% | -16% | -10% | -16% | -6
CCOc1ccc(-n2c(=O)c3c(C)c(C)sc3n(CC(=O)c3ccccc3)c2=O)cc1 | 13µM* | . | . | 16µM* | .
